From PubChem BioAssay (NCATS) come the findings set out here.

For assay [1], the target named is Cytochrome P450 3A4 (Homo sapiens) (UniProt P08684). As to the kind of experiment: qHTS Assay for Inhibitors and Substrates of Cytochrome P450 3A4 (AID 884). Further: nearly all actives have a fitted effect of over 50% in size. Further: potency means the concentration at half of the fitted maximal effect. On activity change, negative = inhibition: on the % scale 0 is the no-effect control and ±100 the full control effect. Conditions: recombinant CYP3A4, Luciferin-PPXE luminescence; series mostly up to 57.1 µM. The gist of the method:
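20 nM human CYP3A4 with 25 uM Luciferin-PPXE (at KM) in 200 mM KPO4, preincubated 10 min with compound; NADPH regeneration started a 60 min RT reaction. Luciferin detected by luminescence, normalized to 57 uM ketoconazole as full inhibition.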

For assay [2] the target is unchanged. As to the kind of experiment: qHTS Assay for Activators of Cytochrome P450 3A4 (AID 885). Further: nearly all actives have a fitted effect of over 65% in size. Conditions: recombinant CYP3A4, Luciferin-PPXE luminescence, 60 min; series mostly up to 57.1 µM. The gist of the method: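 Quantitative HTS format: compounds preincubated with 20nM human CYP3A4 and Luciferin-PPXE substrate at KM, reaction started by NADPH regeneration, stopped after 60 min, luciferase luminescence read 20 min later.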
Background: Quantitative high-throughput screening tests each substance at several concentrations.

Assay [3] can be described thus: Confirmation and Secondary Assay for Modulators of Hemoglobin Beta Chain Splicing at IVS2 705 locus (AID 930).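 Further: HeLa cells stably expressing the EGFP-705 splicing reporter; GFP fluorescence per well restored by corrected splicing of the IVS2-705 intron in EGFP; % of control where 0% means no effect.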 The note with it: HeLa EGFP-705 splicing reporter, GFP fluorescence, 48 h; series mostly up to 46.1 µM. The gist of the method: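 Per-well GFP, captured at 1 x 8 µm resolution with 488 nm excitation, served as the read-out for HeLa EGFP-705 cells incubated 2 days with test compound versus DMSO.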

Assay [4] in a line: qHTS Assay for Lipid Storage Modulators (AID 1519; calls by dose curve; on activity change, negative = inhibition: on the % scale 0 is the no-effect control and ±100 the full control effect). The note with it: Drosophila S3 cells, BODIPY lipid droplet/cell ratio, laser cytometry, cells loaded with oleic acid; for activity change, negative = inhibition: at 57.5 µM (top of the series). A digest of the protocol: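 Cells seeded at 5,000 per well were treated with compounds over a concentration series and loaded with oleic acid (400 uM, as added). Lipid droplet fluorescence (488 nm excitation, 500-530 nm channel) was read by laser-scanning cytometry and normalized to 20 uM Triacsin C.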

For assay [5], the target named is Ubiquitin carboxyl-terminal hydrolase 1 (Homo sapiens) (UniProt O94782). The assay is described as follows: Inhibitors of USP1/UAF1: Pilot qHTS (AID 504865).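 Further: rhodamine fluorescence freed from ubiquitin-rhodamine substrate followed over time; top concentration of the series differs between compounds; on the % scale 0 is the no-effect control and ±100 the full control effect; nearly all actives have a fitted effect of over 35% in size.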 The note with it: purified USP1/UAF1, Ub-rhodamine cleavage fluorescence; series mostly up to 114 µM. The gist of the method: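 USP1/UAF1 complex (1nM) preincubated with compound 15 min at room temperature, then Ub-Rho substrate (150nM final) added. Fluorescence read kinetically at 480/540 nm, 6 reads every 60 seconds. Buffer: 50mM HEPES pH 7.8, 0.5mM EDTA, 0.1 mg/ml BSA, 1mM TCEP, 0.01% Tween-20.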
Chain of Ubiquitin carboxyl-terminal hydrolase 1 (Homo sapiens) (O94782 whole entry, looked up): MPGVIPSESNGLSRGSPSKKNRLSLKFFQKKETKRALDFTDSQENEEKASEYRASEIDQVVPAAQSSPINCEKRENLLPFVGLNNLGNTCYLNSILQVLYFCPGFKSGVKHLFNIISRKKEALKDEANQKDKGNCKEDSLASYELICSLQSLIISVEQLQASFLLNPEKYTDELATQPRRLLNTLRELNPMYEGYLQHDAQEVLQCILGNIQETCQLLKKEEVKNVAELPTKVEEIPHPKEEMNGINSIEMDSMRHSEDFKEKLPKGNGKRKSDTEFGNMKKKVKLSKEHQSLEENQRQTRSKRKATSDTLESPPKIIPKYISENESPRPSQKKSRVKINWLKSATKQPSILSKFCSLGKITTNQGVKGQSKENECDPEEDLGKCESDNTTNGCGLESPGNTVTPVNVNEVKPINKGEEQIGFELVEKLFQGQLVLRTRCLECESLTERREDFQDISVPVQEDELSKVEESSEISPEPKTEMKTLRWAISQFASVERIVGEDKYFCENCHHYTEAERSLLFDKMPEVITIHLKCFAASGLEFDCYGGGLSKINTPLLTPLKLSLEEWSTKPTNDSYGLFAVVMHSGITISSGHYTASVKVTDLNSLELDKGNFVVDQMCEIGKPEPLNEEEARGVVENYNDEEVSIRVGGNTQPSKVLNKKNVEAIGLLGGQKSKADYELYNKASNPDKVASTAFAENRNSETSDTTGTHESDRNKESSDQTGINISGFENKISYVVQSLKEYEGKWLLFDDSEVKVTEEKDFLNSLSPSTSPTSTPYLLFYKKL

Assay [6] can be described thus: Confirmation and Secondary Assay for Modulators of Hemoglobin Beta Chain Splicing at IVS2 654 locus (AID 910).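 Further: HeLa cells stably carrying EGFP split by mutant beta-globin IVS2-654 intron; % of control where 0% means no effect.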 Conditions: HeLa EGFP-654 splicing reporter, GFP fluorescence, 48 h; series mostly up to 46.1 µM. The gist of the method:
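HeLa cells stably expressing EGFP interrupted by β-globin IVS2-654 intron, seeded overnight in Opti-MEM/2% FCS, then treated 2 days at 37 °C. Restored splicing read as total peak GFP intensity per well by laser scanning cytometry (488 nm excitation, 500–520 nm emission); 500 nM antisense PNA as control.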

The target of assay [7] is Peroxisome proliferator-activated receptor alpha (Homo sapiens) (UniProt Q07869). The assay is described as follows: qHTS assay for small molecule agonists of the peroxisome proliferator-activated receptor alpha (PPARalpha) signaling pathway (AID 651778). Further: % of control where 0% means no effect. Conditions: PathHunter PPARalpha complementation, chemiluminescence, 6 h; stronger effect = higher value. A digest of the protocol:
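Enzyme-fragment complementation assay in which ligand-bound PPARalpha translocates and forms an active enzyme that generates chemiluminescence. Cells were plated overnight, exposed to compound for 6 hr at 37 C, and then given detection reagent for 60 min at room temperature.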

A short description of assay [8]: qHTS assay for cell viability of HEK293 cells (AID 743288). Further: on the % scale 0 is the no-effect control and ±100 the full control effect; nearly all actives have a fitted effect of over 50% in size. Conditions: ATP luminescence (CellTiter-Glo), 18 h; max response: stronger effect = lower value. A digest of the protocol: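 Parental HEK293 cells were seeded at 2,000 cells/well, rested at least 5 h at 37 C, then exposed to compounds in DMSO for 18 h at 37 C. Viability was read as ATP-dependent luciferase luminescence after 30 min at room temperature.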

Assay [9] addresses Luciferin 4-monooxygenase (Photinus pyralis) (UniProt P08659). As to the kind of experiment: Biochemical firefly luciferase enzyme assay for NPC (AID 624030).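 Further: purified P. pyralis luciferase at 10 nM with luciferin and ATP substrate; 0% = DMSO and -100% = full luciferase inhibition by PTC124 control; nearly all actives have a fitted effect of over 70% in size.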 Conditions: purified P. pyralis luciferase, luminescence, 5 min; series mostly up to 58.6 µM. A digest of the protocol:
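Purified P. pyralis luciferase at 10 nM in 50 mM Tris Acetate (final), luminescence read within 5 minutes of enzyme addition to compounds. Activity normalised to PTC124 versus DMSO; concentration-response curves classed by r2, magnitude and activity.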

[10] abbreviates: measured here: cell count channel max response.
Setting [11] is: measured here: lipid channel max response.

The structures appear in SMILES notation. Several values for one entry are separate records, joined by “and”; a condition that tells them apart may be missing. Equal entries are not always repeated. Results filed as inconclusive are left out. Some structures have more than one record in an assay (separate samples or runs), and their calls can disagree. Activity calls are given as the source filed them. Unless noted, the call rests on the fitted dose curve; in most records, active means well fitted curve in the direction sought with a large enough effect; inconclusive means small, poorly fitted or top-dose-only effect, or another doubt; inactive means no such curve, though single readings can be large; an effect the other way counts as inactive or inconclusive.

Chain of Peroxisome proliferator-activated receptor alpha (Homo sapiens) (Q07869 whole entry, looked up, the tested form may be a part): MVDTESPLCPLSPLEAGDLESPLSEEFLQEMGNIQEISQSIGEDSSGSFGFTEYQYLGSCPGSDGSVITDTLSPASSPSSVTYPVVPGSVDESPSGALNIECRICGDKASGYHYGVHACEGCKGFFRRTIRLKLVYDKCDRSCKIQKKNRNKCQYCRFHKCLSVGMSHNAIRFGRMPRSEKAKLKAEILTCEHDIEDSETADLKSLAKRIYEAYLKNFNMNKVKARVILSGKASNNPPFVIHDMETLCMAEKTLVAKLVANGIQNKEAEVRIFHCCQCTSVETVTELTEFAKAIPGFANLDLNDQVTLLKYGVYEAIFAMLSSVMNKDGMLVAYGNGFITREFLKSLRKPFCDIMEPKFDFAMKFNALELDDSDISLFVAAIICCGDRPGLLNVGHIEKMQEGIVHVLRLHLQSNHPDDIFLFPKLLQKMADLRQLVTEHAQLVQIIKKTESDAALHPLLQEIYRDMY
Chain of Cytochrome P450 3A4 (Homo sapiens) (P08684 whole entry, looked up): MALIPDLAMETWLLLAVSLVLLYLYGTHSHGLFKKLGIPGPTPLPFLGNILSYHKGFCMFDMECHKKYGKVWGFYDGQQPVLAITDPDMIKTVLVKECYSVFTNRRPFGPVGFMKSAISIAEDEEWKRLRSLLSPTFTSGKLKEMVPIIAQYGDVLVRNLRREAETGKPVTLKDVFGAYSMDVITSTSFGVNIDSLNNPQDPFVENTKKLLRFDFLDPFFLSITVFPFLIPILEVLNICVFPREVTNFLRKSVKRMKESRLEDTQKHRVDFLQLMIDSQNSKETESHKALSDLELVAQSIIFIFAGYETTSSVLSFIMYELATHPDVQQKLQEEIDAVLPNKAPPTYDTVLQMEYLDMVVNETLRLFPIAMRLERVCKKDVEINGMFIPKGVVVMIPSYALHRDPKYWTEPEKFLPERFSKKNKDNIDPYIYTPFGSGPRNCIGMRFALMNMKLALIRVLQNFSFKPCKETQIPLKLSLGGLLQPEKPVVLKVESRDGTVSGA
Chain of Luciferin 4-monooxygenase (Photinus pyralis) (P08659 whole entry, looked up): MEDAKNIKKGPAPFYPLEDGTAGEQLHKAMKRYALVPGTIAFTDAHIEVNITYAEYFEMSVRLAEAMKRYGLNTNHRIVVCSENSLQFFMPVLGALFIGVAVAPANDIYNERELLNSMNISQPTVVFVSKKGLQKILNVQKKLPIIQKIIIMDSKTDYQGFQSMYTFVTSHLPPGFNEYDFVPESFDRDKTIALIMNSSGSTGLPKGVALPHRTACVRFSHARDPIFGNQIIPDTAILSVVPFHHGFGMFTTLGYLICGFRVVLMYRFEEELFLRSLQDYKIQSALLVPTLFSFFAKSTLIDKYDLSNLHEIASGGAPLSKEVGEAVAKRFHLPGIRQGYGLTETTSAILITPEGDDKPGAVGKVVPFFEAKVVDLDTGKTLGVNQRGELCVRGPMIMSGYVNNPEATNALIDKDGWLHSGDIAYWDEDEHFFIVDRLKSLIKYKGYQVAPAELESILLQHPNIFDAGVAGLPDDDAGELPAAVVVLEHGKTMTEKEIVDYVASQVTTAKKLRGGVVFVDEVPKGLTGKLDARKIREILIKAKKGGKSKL

Turning to `COc1cc(C2c3cc4c(cc3C(OC(C)=O)[C@H]3COC(=O)C23)OCO4)cc(OC)c1OC` (some centres not stated), the Potency entry in [1] was “inactive and 1.26 µM (active)”. Also, the Potency entry in [2], in assay [3] and in assay [5] was “inactive” throughout. Besides, the activity change, negative = inhibition in [4] was 0.38% (inactive) and 4.56% (inactive). Moreover, the max response was 26.1% and 10% in [4] (setting [10]); 22.6% and 16.4% in assay [4] (setting [11]).

Regarding `C/C=C(\C)C(=O)OC1CC(OC(C)=O)[C@@]2(C(=O)OC)COC3C2[C@@]12CO[C@](O)(C(=O)OC)C2[C@](C)(C12OC1(C)C1CC2OC2OC=C[C@]21O)C3O` (some centres not stated), in assay [1], the Potency is 12.6 µM (active). Moreover, the Potency result in [2], in [6], in assay [3] and in assay [5] was “inactive” in each case. Further, the activity change, negative = inhibition in assay [4] was -3.34% (inactive). For the same molecule, the max response was -9.57% in assay [4] (setting [10]) and -10.6% in assay [4] (setting [11]).

Turning to `CC(C)N1C(=O)c2ccccc2NS1(=O)=O`, the Potency entry in assay [1], in [6], in [3] and in assay [5] was “inactive” each time. The activity change, negative = inhibition in assay [4] is 2.96% (inactive). The max response in [4] (setting [10]) was 13.1%; in [4] (setting [11]), 17.2%; in [7] it was -0.187% (inactive); in [8], -4.24% (inactive).

Turning to `CCc1cccc(C)c1N(C(=O)CCl)C(C)COC` (configuration not stated), the Potency result in [1], in assay [6], in assay [3] and in assay [5] was “inactive” throughout. Moreover, in assay [4], the activity change, negative = inhibition was 1.46% (inactive). The max response in assay [4] (setting [10]) was 1.84%; in assay [4] (setting [11]), 4.99%; in assay [7] it was -0.424% (inactive); in assay [8], -14.8% (inactive).

For the molecule `COP(N)(=O)SC` (configuration not stated), the Potency result in assay [1], in assay [6], in assay [3] and in [5] was “inactive” throughout. In addition, the activity change, negative = inhibition in assay [4] was 4.67% (inactive). For the same molecule, the max response in assay [4] (setting [10]) was 0.934%; in assay [4] (setting [11]), 6.43%; in [7], -4.83% (inactive) and -1.06% (inactive); in assay [8], -4.36% (inactive) and -1.51% (inactive).

Take `CC(=O)OC1CCC23C(=O)OC45CCC(C6=CC(=O)OC6)C4(C)CCC2C5CCC3(O)C1` (configuration not stated): the Potency entry in [1], in assay [6], in assay [3] and in assay [5] was “inactive” each time. Further, the activity change, negative = inhibition in assay [4] is -4.87% (inactive). For the same molecule, the max response in assay [4] (setting [10]) was 6.6%; in assay [4] (setting [11]) it was 2.69%.

Take `COc1nc(NC(C)C)nc(NC(C)C)n1`: the Potency entry in assay [1], in assay [6], in assay [3] and in assay [5] was “inactive” throughout. For the same molecule, in assay [4], the activity change, negative = inhibition is 2.18% (inactive). The max response is -5.5% in [4] (setting [10]), -2.96% in assay [4] (setting [11]), -3.74% (inactive) in assay [7] and -7.69% (inactive) in assay [8].

For the molecule `COC1C(O)C(C)O[C@H](OC2CC[C@@]3(C=O)C4CC[C@]5(C)C(C6=CC(=O)OC6)CC[C@@]5(O)C4CC[C@@H]3C2)C1O` (some centres not stated), the Potency result in assay [1], in assay [6], in [3] and in assay [5] was “inactive” each time. Also, the activity change, negative = inhibition in assay [4] is 3.31% (inactive). For the same molecule, the max response in [4] (setting [10]) stood at 21.5%; in [4] (setting [11]), 24.5%.

On to `CC(C)CC(CN)CC(=O)O` (configuration not stated), for which the Potency result in [1], in [6], in assay [3], in assay [5] and in assay [9] was “inactive” each time. Also, in assay [4], the activity change, negative = inhibition is 8.71% (inactive). In addition, the results for the max response in assay [4] (setting [10]) and in assay [4] (setting [11]) were 14.3% and 26.2%, respectively.

As for `COC1CC(OC2CC[C@@]3(C=O)C4CC[C@]5(C)C(C6=CC(=O)OC6)CC[C@@]5(O)C4CC[C@]3(O)C2)OC(C)C1O` (some centres not stated), the Potency entry in [1], in [6], in assay [3] and in assay [5] was “inactive” each time. Further, the activity change, negative = inhibition in [4] is 0.995% (inactive). The max response was found to be 18.6% in assay [4] (setting [10]) and 20.5% in [4] (setting [11]).

As to `COC1=CC23CCCN2CCc2cc4c(cc2C3C1O)OCO4` (configuration not stated), the Potency in assay [1] is 31.6 µM (active). In addition, the Potency entry in [2], in assay [6], in assay [3] and in assay [5] was “inactive” in each case. In [4], the activity change, negative = inhibition was 15.3% (inactive). Also, the max response in assay [4] (setting [10]) was found to be 26.5%; in assay [4] (setting [11]) it was 52.2%.

For `CC(C)Nc1nc(Cl)nc(NC(C)C)n1`, the Potency result in assay [3] and in assay [5] was “inactive” in each case. For the same molecule, the activity change, negative = inhibition in [4] is 3.35% (inactive). Besides, the max response in [4] (setting [10]) is 5.6%; in assay [4] (setting [11]) it was 10.8%; in [7] it was -0.58% (inactive); in assay [8], -5.95% (inactive).

In the case of `O=C(O)CCC1NCC2CC1CN1CCCCC21` (configuration not stated), the Potency entry in [1], in [6], in [3] and in assay [5] was “inactive” in each case. Moreover, the activity change, negative = inhibition in assay [4] is 2.61% (inactive). For the same molecule, the max response is 3.62% in assay [4] (setting [10]) and 5.45% in assay [4] (setting [11]).
